From PubChem BioAssay
NOD2-RIPK2 inh: NOD2-RIPK2 binding disruptors in cells, primary screen, fluorescence, CHO cells, BLA complementation; Receptor-interacting serine/threonine-protein kinase 2 (Homo sapiens), O43353; CCF4 ratio; inhibition, % at 4.98 µM; 360,000 compounds, 0.38% hits; in the data active means inhibition above about 21%
TLR4 MyD88 comp: inhibitors of TLR4-MyD88 association in cells, primary screen, cell-based, HeLa CL3-4, BLA complementation, FRET ratio; Toll-like receptor 4 (Homo sapiens) + Myeloid differentiation primary response protein …; HeLa CL3-4 TLR4/MyD88 BLA complementation; inhibition, % at 8.4 µM; 200,000 compounds, 0.18% hits; AID 861, 2007; in the data active means inhibition above about 25%
IDE inh: human IDE inhibitors in live cells, primary screen, fluorescence polarization, HEK cells, FAbetaB substrate; Insulin-degrading enzyme (Homo sapiens), P14735; FAbetaB cleavage; inhibition, % at 5.59 µM; 320,000 compounds, 0.41% hits;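 active means percent inhibition above the average of all tested compounds plus 3 SD, set per screening campaign, cut at about 16% in these data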;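 further: IDE supplied by intact live HEK cells; FP after avidin binding of uncleaved biotin substrate so inhibition keeps polarization high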
Target sequence (P14735 whole entry, looked up): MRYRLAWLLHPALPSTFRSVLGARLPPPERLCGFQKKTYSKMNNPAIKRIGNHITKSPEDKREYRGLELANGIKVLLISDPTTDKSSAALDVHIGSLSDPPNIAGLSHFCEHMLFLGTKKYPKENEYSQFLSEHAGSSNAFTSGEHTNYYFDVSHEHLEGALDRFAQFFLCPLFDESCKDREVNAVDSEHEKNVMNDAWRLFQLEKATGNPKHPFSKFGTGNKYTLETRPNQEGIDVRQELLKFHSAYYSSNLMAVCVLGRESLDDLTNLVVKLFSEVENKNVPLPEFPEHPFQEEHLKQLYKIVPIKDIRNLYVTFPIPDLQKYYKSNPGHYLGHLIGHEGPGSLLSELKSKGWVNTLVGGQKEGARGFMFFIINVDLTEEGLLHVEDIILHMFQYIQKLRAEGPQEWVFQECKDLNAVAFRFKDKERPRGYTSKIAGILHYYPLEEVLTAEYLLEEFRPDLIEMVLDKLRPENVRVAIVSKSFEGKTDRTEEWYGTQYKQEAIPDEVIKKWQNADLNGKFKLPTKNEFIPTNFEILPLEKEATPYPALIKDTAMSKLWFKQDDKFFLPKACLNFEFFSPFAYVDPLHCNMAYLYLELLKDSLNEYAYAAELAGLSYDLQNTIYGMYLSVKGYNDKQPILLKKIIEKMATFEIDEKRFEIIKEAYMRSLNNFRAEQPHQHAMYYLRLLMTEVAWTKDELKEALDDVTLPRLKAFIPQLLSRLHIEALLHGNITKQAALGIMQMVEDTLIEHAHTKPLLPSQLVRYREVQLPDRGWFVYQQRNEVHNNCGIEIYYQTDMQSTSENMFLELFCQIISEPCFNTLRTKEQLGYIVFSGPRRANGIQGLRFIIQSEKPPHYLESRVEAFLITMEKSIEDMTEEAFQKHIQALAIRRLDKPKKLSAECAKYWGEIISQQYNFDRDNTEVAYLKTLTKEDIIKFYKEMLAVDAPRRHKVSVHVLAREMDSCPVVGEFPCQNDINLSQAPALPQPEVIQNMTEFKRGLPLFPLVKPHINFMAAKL
IDE act: human IDE activators in live cells, primary screen, fluorescence polarization, HEK cells, FAbeta-B substrate. Insulin-degrading enzyme (Homo sapiens), P14735. FAbeta-B cleavage; 0% vehicle, 100% cell-free pure enzyme wells. 340,000 compounds, 0.073% hits. AID 493087, 2011. activation, % at 5.96 µM;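 active means activation above the mean of all tested compounds plus 3 SD, set per screening campaign, cut at about 17% in these data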
TLR9-MyD88 inh: inhibitors of TLR9-MyD88 association in cells, primary screen, cell-based, CHO, BLA complementation, fluorescence; inhibition, % at 4.98 µM; AID 504734, 2011; Toll-like receptor 9 (Homo sapiens) + Myeloid differentiation primary response protein …; 340,000 compounds, 0.21% hits; CCF4 FRET ratio;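 active means inhibition above the mean over all tested compounds plus 3 SD, cut at about 21% in these data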
IDE inh confirm: human IDE inhibitors in live cells, confirmation, fluorescence polarization, HEK cells, FAbetaB substrate; shares compounds with IDE inh; FAbetaB cleavage; inhibition, % at 5.59 µM; 1,200 compounds, 51% hits; AID 435028, 2010;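 active means mean inhibition across triplicate wells above the cutoff set by the earlier primary insulin-degrading enzyme screen, cut at about 16% in these data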
HEK cytotox: cytotoxicity in HEK cells, cytotoxicity control for IDE inhibitor project, cell-based, luminescence; shares compounds with IDE inh; HEK293 cytotoxicity, ATP luminescence; inhibition, % at 5.59 µM; 1,200 compounds, 28% hits; in the data active means inhibition above about 22%
Numbers stand for hits; – = inactive; · = no result shown. Compounds with a hit are over-represented: about 0.86% of the library has one in this group of screens.

SMILES	NOD2-RIPK2 inh	TLR4 MyD88 comp	IDE inh	IDE act	TLR9-MyD88 inh	IDE inh confirm	HEK cytotox
CN1/C(=C\C=C2/C(=O)Oc3ccccc3C2=O)C(C)(C)c2ccccc21	·	–	184	·	·	61	23
CCc1ccc(C(=O)c2oc3nc(C)cc(C)c3c2N)cc1	–	–	–	–	–	·	·
O=C(Nc1ccc(C(=O)OC[C@@H]2CCCN3CCCC[C@H]23)cc1)c1cccc(Br)c1	–	–	32	–	–	–	–
C#CCOCCOCCOCCNc1nc(N2CCN(C(=O)CCCCCCCCCCNC(=O)Cn3cc(C[C@@H](C)O)nn3)CC2)nc(N2CCN(C(=O)CCCCCCCCCCNC(=O)[C@H](CCCCN)n3cc(CCCC(=O)O)nn3)CC2)n1	–	·	–	–	–	·	·
Nc1c(C(=O)NCCc2ccccc2)sc2nc(N3CCOCC3)c3c(c12)CCCC3	–	–	17	–	–	–	29
COc1ccc(CCNC(=O)c2ccc(Cl)c(S(=O)(=O)N(C)c3ccccc3)c2)cc1	–	–	18	–	–	–	34
CSc1cccc(N2CC(C(=O)Nc3ccccc3N3CCCC3)CC2=O)c1 (stereo not drawn)	–	·	16	–	–	–	–
Cn1cccc1-c1nc2ccc(NC(=O)c3ccco3)cc2[nH]1	–	–	–	–	–	·	·
CCCC[n+]1c(C)sc2cc(OC)ccc21	–	–	18.0	–	–	–	–
COc1ccc([C@@H]2CC=C(C(=O)O)CN2S(=O)(=O)c2ccc(C)cc2)cc1OC	–	·	–	–	–	·	·
CN(C)S(=O)(=O)c1ccc(NC(=O)CSc2ncnc3ccccc23)cc1	–	–	19	–	–	–	–
O=C(NCc1ccccc1)C1CCCN(c2ncnc3c2nc2n3CCCCC2)C1 (stereo not drawn)	–	·	–	–	–	·	·
Cc1occc1C(=O)N/N=C/c1ccc(-c2ccccc2)cc1	–	·	16	–	–	–	65
COc1cc2ncnc(NCc3cccc(F)c3F)c2cc1OC	–	·	18	–	–	–	–
CCOC(=O)/C(=C/C1=CC(=C/N(C)C)/C(=O)O1)C(C)=O	–	·	16.2	–	–	23.0	–
CCCN1CCc2c(sc(NC(=S)NC(=O)c3ccccc3)c2C#N)C1	–	–	39	–	–	–	–
O=C(Nc1ccc(Cl)cc1)N1CCN(c2ccc3nnc(-c4ccc(F)cc4)n3n2)CC1	–	–	22	–	–	–	–
O=C(CSc1nnc(CN2CCOCC2)n1-c1ccc(Cl)cc1)Nc1ccc2c(c1)OCO2	–	–	–	–	–	·	·
Cc1ccc(S(=O)(=O)N2CCCCC2)cc1C(=O)NC1CC(C)(C)NC(C)(C)C1	–	·	–	–	–	·	·
O=C(N/N=C/c1ccc(Cl)cc1Cl)c1cccc(N2CCCC2=O)c1	–	·	34	–	–	–	–
COc1ccc(OCc2cc(C(=O)N3CCCCCC3)no2)c(Cl)c1	–	·	–	–	–	·	·
Cn1c(/C(C#N)=C/c2ccc(-c3ccc(S(N)(=O)=O)cc3)o2)nc2ccccc21	–	–	26	–	–	47	46
Oc1ccc(Cl)cc1/C=N/c1nccs1	–	–	–	–	–	·	·
NC(N)=NC(N)=Nc1cccc2ccccc12	–	·	17	–	–	–	–
Cc1cc(N2CCN(c3nc4ccccc4s3)CC2)n2ncnc2n1	–	–	16.8	–	–	–	75.5
SMILES	NOD2-RIPK2 inh	TLR4 MyD88 comp	IDE inh	IDE act	TLR9-MyD88 inh	IDE inh confirm	HEK cytotox
O=C(Nc1ccc(Br)cc1)c1cccc2c1C(=O)N(C1CCCCC1)C2	–	·	–	–	–	·	·
COc1ccc(/C=N\NC(=O)c2ccc(-c3ccccc3)cc2)c(OC)c1OC	–	·	·	–	–	·	·
CCc1nc2ccc(C(=O)Nc3ccc(OC)c(OC)c3)cn2c1N(CC)CCOC	–	·	·	·	·	·	·
C1=C(CCNc2ncnc3c2[nH]c2ccccc23)CCCC1	–	–	34.8	–	–	–	87.5
O=C(Cn1ccnc1)c1ccc(O)c(O)c1	–	·	–	–	–	·	·
O=C(c1ccc2c(c1)N(Cc1ccccc1)C(=O)CS2)N1CCOCC1	–	–	–	–	–	·	·
COc1ccccc1CN1C[C@@H]2C[C@@H](c3ccc(C)cc3)N3CCC[C@@]23C1=O	–	–	–	–	–	·	·
CC(=O)N/N=C/c1cc(C(C)(C)C)cc(/C=N/NC(C)=O)c1O	–	–	47.8	·	·	29.4	–
CCCCN(CC)CCNC(=O)c1cn(C)c(=O)c2c1c1ccccc1n2C	–	·	–	–	–	·	·
C#CCOCCOCCOCCNc1nc(N2CCN(C(=O)CCCCCCCCCCNC(=O)Cn3cc(C[C@@H](C)O)nn3)CC2)nc(N2CCN(C(=O)CCCCCCCCCCNC(=O)[C@H](CO)n3cc(CCCSC)nn3)CC2)n1	–	·	–	–	–	·	·
Cc1nn(Cc2c(F)c(F)c(F)c(F)c2F)c(C)c1NC(=O)c1ccc(COc2ccc(Cl)cc2Cl)o1	–	–	18.5	–	–	–	34.0
Cc1c(O)ccc2c(CN3CCOCC3)cc(=O)oc12	–	·	–	–	–	·	·
O=C(CCCOc1ccc(Cl)cc1Cl)NCc1ccncc1	–	–	24	–	–	–	–
CN1/C(=C\C=C2/SC(=S)NC2=O)C(C)(C)c2ccccc21	–	–	116	–	–	152	38
C[C@H]1C=CC(=O)O[C@H]1c1ccccc1	–	·	–	–	–	·	·
CCCCn1c2nc3ccccc3nc2c2c(=N)oc(C)nc21	–	·	·	–	–	·	·
FC(F)(F)c1ccc(CSc2nccn2-c2ccccc2)cc1	–	–	–	–	–	·	·
CCCOc1ccc(-c2c(C(=O)N/N=C/c3ccc(OC)cc3)nnn2-c2nonc2N)cc1	–	–	–	–	–	·	·
CCN1c2ccccc2-c2nc3ccccc3n2C1c1cccs1 (stereo not drawn)	–	–	–	–	–	·	·
Cc1ccc(-c2csc3nc[nH]c(=S)c23)cc1C	–	–	21.8	–	–	–	–
